Active and inactive are the calls of the source. The calls were made as follows: active = hit-call score of the fitted dose curve at least 0.9, where 1 is the maximum; inconclusive = response in the unintended direction; inactive = score below 0.9.
test: Tanguay_ZF_120hpf_ActivityScore_legacy: (Legacy) Oregon State University Tanguay Lab 120 Hour Post-fertilization zebrafish Assay Score for Activity (AID 2283742);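 as to AC50: dechorionated Tropical 5D wild-type zebrafish embryos held singly per well; static exposure from 6 hpf until 120 hpf at 28 °C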
Procedure, shortened: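 In this whole-embryo screen, dechorionated zebrafish were exposed from 6 hpf until 120 hpf at 28C under a 0.64% DMSO vehicle. Developmental malformations and death were recorded by brightfield microscopy as binary endpoints.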

Question: Which outcome does the source give for `CC(=O)NC1(c2cccc(F)c2)CCN(CC[C@@]2(c3ccc(Cl)c(Cl)c3)CN(c3ccccc3)C(=O)CO2)CC1` here?
Answer: inactive

Question: For `CCCCOCCO`, which outcome is on record?
Answer: inactive

Question: Which outcome does the source give for `CC(C)(C)c1cc(C(C)(C)C)c(O)c(C(C)(C)C)c1` here?
Answer: inactive

Question: With `COCC(C)O` (stereo unspecified) as the molecule, how does the outcome read?
Answer: inactive

Question: For `OC1CCCCC1`, which outcome is on record?
Answer: inactive

Question: With `ClC1=C(Cl)C(Cl)(Cl)C(Cl)=C1Cl` as the molecule, how does the outcome read?
Answer: inactive

Question: For `OC1CCC(C2CCCCC2)CC1` (stereo unspecified), which outcome is on record?
Answer: inactive

Question: Which outcome does the source give for `CCCOc1sc(C(=O)N2CCC(c3cc(CN)ccc3F)CC2)c(C)c1Br` here?
Answer: inactive

Question: For `N#C[C@@H]1CC(F)(F)CN1C(=O)CNC1CC2CCC(C1)N2c1ncccn1` (stereo partly specified), which outcome is on record?
Answer: inactive

Question: For `CCCCCCCCCCCCN1CCCC1=O`, which AC50 is on record?
Answer: 45.8 µM (active)

Question: For `CC(C)(C)c1ccc(O)c(C(C)(C)C)c1`, which AC50 is on record?
Answer: 0.00448 µM (active)

Question: Which outcome does the source give for `CCCCCCCCOC(=O)CCCCCCCCC(=O)OCCCCCCCC` here?
Answer: inactive

Question: For `CC[C@H](c1ccc(O)cc1)[C@@H](CC)c1ccc(O)cc1`, which outcome is on record?
Answer: inactive

Question: For `CCCCCCCCCCCCc1ccccc1S(=O)(=O)O`, which outcome is on record?
Answer: inactive

Question: With `CC[C@H](C)[C@@H](C(=O)O)n1sc2ccccc2c1=O` as the molecule, how does the outcome read?
Answer: inactive

Question: For `CC(=O)CC(C)(C)O`, which outcome is on record?
Answer: inactive

Question: Which outcome does the source give for `CCC(C)(C)C1CCC(O)CC1` (stereo unspecified) here?
Answer: inactive

Question: With `CCCCCCCC(=O)O` as the molecule, how does the outcome read?
Answer: inactive

Question: Which AC50 does the source give for `Cc1oc(-c2ccccc2)nc1CCOc1ccc(C[C@H](Nc2ccccc2C(=O)c2ccccc2)C(=O)O)cc1` here?
Answer: 33.2 µM (active)

Question: Which outcome does the source give for `CC(O)CO` (stereo unspecified) here?
Answer: inactive

Question: Which outcome does the source give for `Cc1cc(C)c(O)c(C)c1` here?
Answer: inactive

Question: Which outcome does the source give for `CC(C)(C)CC(C)(C)c1ccc(O)c(-n2nc3ccccc3n2)c1` here?
Answer: inactive

Question: For `CCCCC(CC)COC(=O)CCCCC(=O)OCc1ccccc1` (stereo unspecified), which outcome is on record?
Answer: inactive

Question: Which outcome does the source give for `C=C(C)C(=O)OCCC(F)(F)C(F)(F)C(F)(F)C(F)(F)C(F)(F)C(F)(F)F` here?
Answer: inactive

Question: For `CC(C)(C)c1cccc(C(C)(C)C)c1O`, which outcome is on record?
Answer: inactive

Question: With `NC(=O)N1C(=O)C(C(=O)c2cc(Cl)cs2)c2cc(F)c(Cl)cc21` (stereo unspecified) as the molecule, how does the AC50 read?
Answer: 2.88 µM (active)

Question: For `CCCCCCC(=O)O`, which outcome is on record?
Answer: inactive

Question: For `CC(C)CCCCCCOC(=O)CCCCC(=O)OCCCCCCC(C)C`, which outcome is on record?
Answer: inactive

Question: For `OCCC(F)(F)C(F)(F)C(F)(F)C(F)(F)C(F)(F)C(F)(F)C(F)(F)C(F)(F)F`, which outcome is on record?
Answer: inactive

Question: Which AC50 does the source give for `Oc1cc2ccccc2c2ccccc12` here?
Answer: 31.4 µM (active)

Question: Which outcome does the source give for `CCCCC(CC)COC(=O)CCCCC(=O)OCC(CC)CCCC` (stereo unspecified) here?
Answer: inactive
